Among all 98,000 compounds or so, about 4,900 (5%) were called active. Cut-off read from the data, not from the text of the source: active = inhibition above about 30%; inactive = the rest. The sample as a whole holds a higher share of actives than the screen did.
Assay: yeast control strain growth suppression – counter-screen for post-Golgi transport modulator project, primary screen (AID 738)
Settings: efflux-deficient yeast background strain, growth absorbance A615, 16 h; at 10 µM; stronger effect = higher value

Row | Structure (SMILES) | inhibition
1 | COc1ccc(C(C(=O)NCc2ccccc2)N(Cc2cccs2)C(=O)c2cnccn2)cc1 (stereo not drawn) | 7.02% (inactive)
2 | CCOc1ccc(OCC)c(-c2c(=O)n(OCc3ccc(Cl)cc3)c3ccccc3[n+]2[O-])c1 | 11.6% (inactive)
3 | Cc1ccccc1OCC(=O)NCC(=O)OCC(=O)c1ccc2ccccc2c1 | 6.76% (inactive)
4 | CCn1c(/C=C/c2ccc([N+](=O)[O-])o2)nc2ccccc2c1=O | 68% (active)
5 | COc1ccc2[nH]c(=O)c(CN(Cc3nnnn3CCc3ccccc3)CC3CCCO3)cc2c1 (stereo not drawn) | 5.93% (inactive)
6 | CCCn1c(SCC(N)=O)nnc1C(C)C | 5.31% (inactive)
7 | Cc1cccc(CSc2nnc(Cn3c(=O)sc4ccccc43)n2C)c1 | 13.1% (inactive)
8 | Cc1ccc(N2C(=O)CC(Sc3ncn[nH]3)C2=O)cc1 (stereo not drawn) | -0.63% (inactive)
9 | Cc1[nH]n(-c2cccc(Cl)c2)c(=O)c1-c1ccc(Cl)cc1 | 55.6% (active)
10 | N#Cc1ccsc1NC(=O)CN1CCCCC1 | 3.25% (inactive)
11 | Cc1nc(SCC(=O)c2ccccc2)c([N+](=O)[O-])[nH]1 | -2.62% (inactive)
12 | Cc1ccccc1C(OCC(O)CN1CCCCC1CCO)c1ccccc1 (stereo not drawn) | 30.4% (active)
13 | CC(c1ccco1)N(C(=O)Nc1ccccc1)C1CCCCC1 (stereo not drawn) | 34.8% (active)
14 | COCCCNC(=O)C1CC(=O)N(CCc2ccccc2)C1 (stereo not drawn) | 5.92% (inactive)
15 | Cc1ccc(C(=O)Nc2ccccc2C(=O)NC2CCCCC2)cc1S(=O)(=O)N1CCOCC1 | 36.2% (active)
16 | Clc1ccc(COn2c(-c3ccc(Cl)cc3Cl)nc3ncccc32)cc1 | 66.1% (active)
17 | CCOC(=O)c1nnn(-c2nonc2-n2cccc2)c1CN1CCOCC1 | -2.3% (inactive)
18 | COc1ccc(C(=O)c2c(C)oc3cc([N+](=O)[O-])c(O)c([N+](=O)[O-])c23)cc1 | 15% (inactive)
19 | O=C(CNS(=O)(=O)c1ccc(Br)s1)N1CCN(C(=O)c2ccco2)CC1 | -3.81% (inactive)
20 | Cc1ccc2c(c1)N(C(=O)CCC(=O)N1CCc3ccccc3C1)CCO2 | 36.4% (active)
21 | CC(c1ccco1)N(C(=O)COc1ccccc1[N+](=O)[O-])c1ccccn1 (stereo not drawn) | 14.2% (inactive)
22 | CN1CC(c2ccccc2)C2(COc3ccccc3C2=O)C12C(=O)Nc1ccccc12 (stereo not drawn) | 32.5% (active)
23 | CC(C)NS(=O)(=O)c1ccc(OCC(=O)Nc2ccc3c(c2)OCCO3)cc1 | 3.4% (inactive)
24 | CCn1c(O)c2ccc(C(=O)N=NC(=O)c3cccnc3)cc2c1O | 1.24% (inactive)
25 | Nc1ccc(Oc2ccc(Cl)cc2)cc1 | 10% (inactive)

Row | Structure (SMILES) | inhibition
26 | O=C(NCCc1ccccn1)c1ccc(COc2ccccc2)o1 | -1.77% (inactive)
27 | CSc1ccc(S(=O)(=O)NC2CCCCC2)cc1 | 10.7% (inactive)
28 | O=C(O)CCC(=O)NCc1ccc(C(=O)O)cc1 | 12.1% (inactive)
29 | O=C(Nc1ccc(Oc2ccccc2)cc1)c1ccco1 | -0.32% (inactive)
30 | COC(=O)c1[nH]c2cccc(C)c2c1NC(=O)CN1CCCc2ccccc21 | 19.7% (inactive)
31 | COc1c(C)cccc1C(=O)Nc1cc(Cl)ccc1N1CCOCC1 | 87.2% (active)
32 | COc1ccc2c(c1)SC(C)CC2=O (stereo not drawn) | -5.53% (inactive)
33 | Cc1cc(/C=C2/SC(=O)N(CC(=O)OC(C)C)C2=O)c(C)n1C | -3.79% (inactive)
34 | N=c1ccn(CC(=O)NC(N)=O)c2ccccc12 | 12.8% (inactive)
35 | O=C(NC12CC3CC(CC(C3)C1)C2)N1CCCC(CO)C1 (stereo not drawn) | 7.31% (inactive)
36 | Cn1c(=O)c(C(=O)Nc2ncccn2)c(O)c2ccccc21 | 44.2% (active)
37 | O=C(C(c1ccccc1)c1ccccc1)N1CCN(CC(O)COc2ccccc2)CC1 (stereo not drawn) | 9.41% (inactive)
38 | c1ccc(CSc2ncnc3c2sc2nc(N4CCOCC4)c4c(c23)CCCC4)cc1 | 10.3% (inactive)
39 | O=c1c2ccccc2c(-c2ccc(F)cc2)nn1-c1ccc(C(F)(F)F)cc1 | 23.4% (inactive)
40 | CC(C)C(C)NC(=O)COc1ncnc2ccccc12 (stereo not drawn) | 27.4% (inactive)
41 | COc1ccc(C(=O)N2CCc3cc(OC)c(OC)cc3C2c2cccc([N+](=O)[O-])c2)cc1 (stereo not drawn) | 20% (inactive)
42 | CSc1nc2ccc(S(=O)(=O)N3CCc4ccccc43)cc2s1 | 52% (active)
43 | COc1ccc(OCC(=O)N2CCN(C(=O)COc3ccccc3)CC2)cc1 | -2.43% (inactive)
44 | COc1cc(C(=O)N2CCN(C/C=C/c3ccccc3)CC2)cc(OC)c1C | 8.75% (inactive)
45 | Cc1cc(OC(=O)c2c(Cl)cccc2Cl)nc(C)n1 | 3.63% (inactive)
46 | O=C(Nc1nnc(SCc2ccc(Cl)cc2Cl)s1)C1COc2ccccc2O1 (stereo not drawn) | 5% (inactive)
47 | CCCc1ccc(OCC(=O)NNC(=S)NC(=O)c2ccco2)cc1 | 33.4% (active)
48 | N/C(Cc1ccc([N+](=O)[O-])cc1)=N\OC(=O)COc1ccc2ccccc2c1 | 18.8% (inactive)
49 | CC(=O)c1c(C)[nH]c(C(=O)NCc2ccc(C)cc2)c1C | 5.25% (inactive)
50 | Cc1ccc(C(=O)Nc2c(C#N)c(C)c(C)n2Cc2ccccc2)cc1 | 17.1% (inactive)

Row | Structure (SMILES) | inhibition
51 | O=C(/C=C/c1ccccc1)c1ccoc1 | 17.6% (inactive)
52 | O=C(CNC(=O)c1ccccc1)NCC(=O)OCc1ccc(Cl)cc1 | 2.68% (inactive)
53 | Cc1ccc(-c2nc3c(cnn3-c3ccccc3)c(=O)o2)cc1 | 15.6% (inactive)
54 | Cc1cccc(Cn2c(SCCO)nc3c2c(=O)n(C)c(=O)n3C)c1 | 3.8% (inactive)
55 | O=C(CCS(=O)(=O)c1cccc2nsnc12)N1CCN(c2ccccc2F)CC1 | 30.8% (active)
56 | CC(C)(C)c1cc2cccnc2n1Cc1ccccc1 | 7.46% (inactive)
57 | Cc1cc(C)c2nc(NC(=O)c3ccc4c(c3)OCO4)sc2c1 | 21.3% (inactive)
58 | COC(=O)c1cc(OC)c(OC)cc1NC(=O)CSc1ccc(C)cc1 | 4.16% (inactive)
59 | CCOc1cccc(C(=O)Nc2cnn(Cc3ccccc3)c2)c1 | -4.4% (inactive)
60 | COc1cccc(Oc2ccc(N)cc2)c1 | 34% (active)
61 | COc1ccc2c3c(c(=O)oc2c1OCC(=O)C(C)(C)C)CCCC3 | 7.23% (inactive)
62 | Cc1ccc(S(=O)(=O)Nc2nc3ccccc3nc2N2CCc3ccccc3C2)cc1 | 19.2% (inactive)
63 | CCCN(CCC)C(=O)C1c2ccccc2Oc2ccccc21 | 31.5% (active)
64 | Cc1ccc2nc(/C(C#N)=C\c3ccc(OC(=O)c4cccs4)cc3)[nH]c2c1 | -11.1% (inactive)
65 | O=[N+]([O-])c1ccccc1NCc1ccc(Cl)cc1 | 9.17% (inactive)
66 | COc1cccc(N(CC(=O)N2CCc3ccccc3C2)S(C)(=O)=O)c1 | 2.59% (inactive)
67 | CN1CCN(c2ccc([N+](=O)[O-])c(Sc3nc4ccccc4[nH]3)c2)CC1 | 7.22% (inactive)
68 | CCCn1c(SCC(=O)c2ccc3c(c2)OCCO3)nnc1C(C)C | 43.7% (active)
69 | CCOc1ccc(S(=O)(=O)Nc2nc3cc(OC)ccc3s2)cc1 | 2.89% (inactive)
70 | CCC(=O)Nc1ccccc1N1CCN(S(C)(=O)=O)CC1 | 13.1% (inactive)
71 | Cc1cc(C)c2cc(CN(Cc3cccs3)Cc3nnnn3CC3CCCO3)c(=O)[nH]c2c1 (stereo not drawn) | 17% (inactive)
72 | CCOc1ccc(NC(=O)CCS(=O)(=O)c2cccc3nsnc23)cc1 | 32.5% (active)
73 | O=C(ON=C1CCN(S(=O)(=O)c2ccccc2)CC1)c1ccc(Cl)cc1 | 13.6% (inactive)
74 | CCOC(=O)c1sc(NC(=O)CSc2ncccn2)c(C#N)c1C | 21.6% (inactive)
75 | Cn1nc([N+](=O)[O-])nc1Sc1ccc(C(C)(C)C)cc1 | 11.6% (inactive)

Row | Structure (SMILES) | inhibition
76 | O=C(CCNS(=O)(=O)c1ccccc1C(F)(F)F)NCc1ccc2c(c1)OCO2 | -1.95% (inactive)
77 | CSCc1cc(N(C)C)nc(SCc2ccc(Cl)cc2Cl)n1 | 15% (inactive)
78 | COCCNC(=O)COc1ccc(C)c(C)c1 | -10.9% (inactive)
79 | O=C(CSCc1c(Cl)cccc1Cl)NN1C(=O)c2ccccc2C1=O | 8.98% (inactive)
80 | CCOC(=O)c1c(CN2CCOCC2)n(-c2ccccc2)c2ccc(O)cc12 | 45.2% (active)
81 | O=C(O)CSCNC(=O)CC12CC3CC(CC(C3)C1)C2 | 0.28% (inactive)
82 | OC(COc1cccc2ccccc12)CN1CCN(c2ccccn2)CC1 (stereo not drawn) | -6.3% (inactive)
83 | O=C(O)c1cnn2c(C(F)(F)F)cc(-c3ccccc3)nc12 | -4.57% (inactive)
84 | NC(=O)C1CCN(C(=O)c2ccc(C(F)(F)F)cc2)CC1 | 36.9% (active)
85 | COc1ccccc1C(=O)NN1C(=O)C2C3C=CC(O3)C2C1=O (stereo not drawn) | 3.54% (inactive)
86 | O=C(Nc1ccccc1)c1ccccc1NC(=O)C(F)(F)F | 10.5% (inactive)
87 | CCCn1c(SCC(=O)Nc2c(C)cccc2C)nnc1C(C)C | -4.88% (inactive)
88 | Cc1ccccc1N/N=C/c1ccc(N2CCOCC2)cc1 | 20% (inactive)
89 | COc1ccc(C(=O)Nc2ncc3c(n2)-c2ccccc2CC3)cc1 | -6.73% (inactive)
90 | CCOC(=O)C1Sc2[nH]c(=O)sc2C(c2ccc(Cl)cc2)C1C(=O)OCC (stereo not drawn) | 12% (inactive)
91 | C=CCn1c(-c2ccc3[nH]c(C)c(C)c3c2)n[nH]c1=S | 3.87% (inactive)
92 | Cc1cc(C)n(-c2c(F)c(F)c(COC(=O)c3ccccc3)c(F)c2F)n1 | 25.1% (inactive)
93 | COc1ccc(OC)c(Nc2nc(-c3ccc(O)c(O)c3)cs2)c1 | 34.6% (active)
94 | O=C(Cn1cnc2c(cnn2-c2ccccc2)c1=O)NCc1ccccc1 | 2.17% (inactive)
95 | CCC1(CC)Cc2ccccc2-c2nc3ccccc3c(=O)n21 | 8.32% (inactive)
96 | O=C(COC(=O)C12CC3CC(CC(C3)C1)C2)NCc1ccco1 | 17.3% (inactive)
97 | Nc1ccc(C(=O)OCC(=O)NC2CCCc3ccccc32)cc1[N+](=O)[O-] (stereo not drawn) | 16.1% (inactive)
98 | Cc1ccc(-c2noc(CSc3nnc(-c4ccccc4)n3C)n2)cc1 | 22.3% (inactive)
